Assay results published in PubChem BioAssay (NCATS).
“And” between values parts separate entries of the source, which are not always exact repeats. Identical values can stand only once. Results filed as inconclusive are left out. The source made the active and inactive calls. Calls follow the shape of the dose curve; as a rule, active = well fitted curve in the direction sought with a large enough effect; inconclusive = small, poorly fitted or top-dose-only effect, or another doubt; inactive = no such curve, though single readings can be large; an effect the other way counts as inactive or inconclusive.

Assays:
[1] = Viability qHTS for spleen associated tyrosine kinase inhibitor (SYKi) drug resistant MV4-11 cells (AID 1963824); conditions: SYKi-resistant MV4-11 viability, CellTiter-Glo, 72 h; series mostly up to 45 µM; also: nearly all actives have a fitted effect of over 35% in size; also: potency is read from the fitted curve at half-maximal effect
Procedure, shortened: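 SYK-inhibitor-resistant MV4-11 AML cells were seeded at 500 per well onto compound and cultured 72 hours (37 °C, 5% CO2). CellTiter-Glo was then added, and after 10 min at room temperature, luminescence gave viability.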

[2] = Quantitative highthroughput screen to assess conditional lethalithy of NOMO1 cells grown in RPMI1640 with untreated serum (RPMI+s) (AID 1963876); conditions: NOMO1 AML cells in RPMI+serum, CellTiter-Glo viability, 48 h; series mostly up to 45.8 µM; also: nearly all actives have a fitted effect of over 35% in size; also: potency is read from the fitted curve at half-maximal effect;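 as to Viability: 100% = DMSO wells and 0% = empty wells without cells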
Procedure, shortened: (§1)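 Each medium arm—HPLM with 10% dialyzed FBS, or RPMI1640 with 5 mM glucose and 10% untreated or dialyzed FBS—was screened against an 11-point, 3-fold compound titration for 48 h at 37 °C, with CellTiter-Glo luminescence as endpoint.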

[3] = Quantitative highthroughput screen to assess conditional lethalithy of NOMO1 cells grown in RPMI1640 with dialyzed fetal bovine serum (RPMI+ds) (AID 1963877); conditions: NOMO1 in RPMI+dialyzed FBS viability, ATP luminescence, 48 h; series mostly up to 45.8 µM;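 also: 100% = DMSO control wells and 0% = empty wells; nearly all actives have a fitted effect of over 30% in size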
Procedure, shortened: as §1

[4] = Quantitative highthroughput screen to assess conditional lethalithy of P12 Ichikawa cells grown in Human Plasma-Like Medium with dialyzed fetal bovine serum (HPLM+ds) (AID 1963879); conditions: ATP luminescence, 48 h; Potency: viability; series mostly up to 45.8 µM; also: nearly all actives have a fitted effect of over 35% in size; also: potency is read from the fitted curve at half-maximal effect
Procedure, shortened: as §1

[5] = Quantitative highthroughput screen to assess conditional lethalithy of P12 Ichikawa cells grown in RPMI1640 with dialyzed fetal bovine serum (RPMI+ds) (AID 1963880); conditions: ATP luminescence, 48 h; Potency: P12-Ichikawa viability; series mostly up to 45.8 µM; also: nearly all actives have a fitted effect of over 35% in size; also: potency is read from the fitted curve at half-maximal effect;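 as to Viability: 100% = DMSO wells and 0% = empty wells on each plate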
Procedure, shortened: as §1

[6] = Quantitative highthroughput screen to assess conditional lethalithy of P12 Ichikawa cells grown in RPMI1640 with untreated serum (RPMI+s) (AID 1963881); conditions: ATP luminescence, 48 h; Potency: viability; series mostly up to 45.8 µM; also: nearly all actives have a fitted effect of over 35% in size; also: potency is read from the fitted curve at half-maximal effect;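 as to Viability: 100% = DMSO wells and 0% = empty wells without cells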
Procedure, shortened: as §1

[7] = Cellular viability qHTS for adrenocortical cancer (ACC) cell line SW-13 (AID 1963989); conditions: SW-13 ACC cells viability, CellTiter-Glo, 48 h; activity (max response): hits give low values; also: nearly all actives have a fitted effect of over 65% in size; also: potency is read from the fitted curve at half-maximal effect;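 as to activity (max response): cells grown in serum-free medium with ITS supplement; % is scaled to controls: 0 for no effect and ±100 for the full control effect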
Procedure, shortened: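 48 h treatment, SW-13 in ITS/DMEM serum-free; doses up to 46 uM; readout CellTiter-Glo luminescence; curve fit four-parameter logistic.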

[8] = Cellular viability qHTS for adrenocortical cancer (ACC) cell line NCI-H295R (AID 1963990); conditions: CellTiter-Glo ATP luminescence, 48 h; series mostly up to 46.1 µM; also: nearly all actives have a fitted effect of over 60% in size; also: potency is read from the fitted curve at half-maximal effect
Procedure, shortened: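 Compound titrations (up to 46 uM final) are applied to NCI-H295R cultures for 48 h at 37C. Viable cell number is estimated by CellTiter-Glo signal, normalised to DMSO and doxorubicin controls.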

[9] = Quantitative highthroughput screen to assess conditional lethalithy of NOMO1 cells grown in Human Plasma-Like Medium with dialyzed fetal bovine serum (HPLM+ds) (AID 1963878); conditions: NOMO1 AML cells in HPLM+ds, CellTiter-Glo viability, 48 h; series mostly up to 45.8 µM; also: nearly all actives have a fitted effect of over 35% in size; also: potency is read from the fitted curve at half-maximal effect;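 as to Viability: 100% = DMSO wells and 0% = empty wells on each plate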
Procedure, shortened: as §1

[10] = Quantitative highthroughput screen to assess conditional lethalithy of SEM cells grown in RPMI1640 with unreated serum (RPMI+s) (AID 1963883); conditions: SEM B-ALL cells, CellTiter-Glo viability, 48 h; series mostly up to 45.8 µM; also: nearly all actives have a fitted effect of over 35% in size; also: potency is read from the fitted curve at half-maximal effect;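 as to Viability: 100% = DMSO wells and 0% = empty wells without cells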
Procedure, shortened: as §1

[11] = Quantitative highthroughput screen to assess conditional lethalithy of SEM cells grown in RPMI1640 with dialyzed fetal bovine serum (RPMI+ds) (AID 1963884); conditions: SEM B-ALL cells, RPMI+dialyzed FBS, CellTiter-Glo viability, 48 h; series mostly up to 45.8 µM; also: nearly all actives have a fitted effect of over 35% in size; also: potency is read from the fitted curve at half-maximal effect;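 as to Viability: 100% = DMSO control wells and 0% = empty wells without cells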
Procedure, shortened: as §1

COc1ccc(-c2cc3nccn3c(Nc3ncccc3C(N)=O)n2)cc1OC
active: Potency [1] 0.206 µM
inactive: Potency [2] | Potency [3] | Potency [4] | Potency [5] | Potency [6] | activity (max response) [7] -18.6% | Potency [8]

COc1cc([C@@H](CC(=O)O)c2ccc(C)c(CN3C[C@@H](C)Oc4ccccc4S3(=O)=O)c2)cc2nnn(C)c12
inactive: Potency [2] | Potency [3] | Potency [8]
active: Potency [1] 7.42 µM | Potency [4] 8.31 µM | Potency [5] 18.6 µM | Potency [6] 14.8 µM

C[C@@H]1CC[C@@]2(OC1)OC1CC3C4CC=C5CC(O)CCC5(C)C4CCC3(C)C1[C@@H]2C (stereo partly specified)
inactive: Potency [1] | activity (max response) [7] -3.87% | Potency [8]
active: Potency [2] 14.8 µM | Potency [9] 13.2 µM | Potency [4] 11.8 µM | Potency [5] 18.7 µM

O=C(c1ccc(OCCN2CCCCC2)cc1)c1c(-c2ccc(O)cc2)sc2cc(O)ccc12
active: Potency [1] 13.3 µM and 16.6 µM and 10.3 µM | Potency [7] 20.6 µM and 25.1 µM | Potency [8] 9.2 µM and 31.6 µM
inactive: Potency [2] | Potency [3] | Potency [10]

C=CCc1cc(OC)c(O)c(C(=O)NCCO)c1
inactive: Potency [1] | Potency [2] | Potency [9] | Potency [4] | Potency [5] | Potency [6] | Potency [10] | Potency [11] | activity (max response) [7] -2.94% | Potency [8]

O=c1cc(-c2ccccc2)oc2cc(O)c(O)c(O)c12
inactive: Potency [9] | activity (max response) [7] -15.6%
active: Potency [1] 18.6 µM | Potency [2] 5.9 µM | Potency [4] 5.9 µM | Potency [6] 9.35 µM | Potency [10] 4.18 µM | Potency [11] 8.33 µM
